Measured values taken from article PMC7862700, “An all-to-all approach to the identification of sequence-specific readers for epigenetic DNA modifications on cytosine”.

Columns and labels:
Assay in all cases: DAPPL (digital affinity profiling via proximity ligation, sequencing); 10 mM Tris-HCl pH 7.5, 50 mM NaCl, 1 mM DTT, 4% glycerol, room temperature, 30 min; GST-TFs on glutathione beads, 16-mer random dsDNA library, 0.1% formaldehyde crosslink after washing; high values mean tight binding
Settings in all cases: protein: recombinant; tags: N-terminal GST; dsDNA, one strand shown
[1] = target: T1, FLI1 (Homo sapiens, UniProt Q01543 1-452)
T1 sequence: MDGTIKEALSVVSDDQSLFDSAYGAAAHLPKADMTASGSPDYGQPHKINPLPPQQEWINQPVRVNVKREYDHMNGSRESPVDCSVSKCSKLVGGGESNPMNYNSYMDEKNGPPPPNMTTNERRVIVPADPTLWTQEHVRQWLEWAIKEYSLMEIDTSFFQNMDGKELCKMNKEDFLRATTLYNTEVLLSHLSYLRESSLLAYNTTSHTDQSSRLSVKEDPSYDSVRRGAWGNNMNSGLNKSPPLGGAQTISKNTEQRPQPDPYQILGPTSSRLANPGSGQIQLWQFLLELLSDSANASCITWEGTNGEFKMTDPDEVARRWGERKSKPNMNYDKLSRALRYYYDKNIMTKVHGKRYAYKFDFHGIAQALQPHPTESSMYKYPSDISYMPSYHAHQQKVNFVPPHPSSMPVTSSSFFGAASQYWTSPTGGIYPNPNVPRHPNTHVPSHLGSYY
Outline: (§1)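 Each value of binding signal is a hexamer's read frequency for a factor divided by the same hexamer's frequency in the tag-only sample. Barcoded, bead-captured GST fusions of human transcription factors made in yeast were pooled with that sample and incubated with 200 nmole of a random double-stranded 16-mer DNA library in Tris/NaCl/DTT/glycerol buffer at room temperature for 30 min. Washing, 0.1% formaldehyde crosslinking, proximity ligation, PCR and Illumina NextSeq500 sequencing followed.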

[2] = target: T2, ELK1 (Homo sapiens, UniProt P19419 1-428)
T2 sequence: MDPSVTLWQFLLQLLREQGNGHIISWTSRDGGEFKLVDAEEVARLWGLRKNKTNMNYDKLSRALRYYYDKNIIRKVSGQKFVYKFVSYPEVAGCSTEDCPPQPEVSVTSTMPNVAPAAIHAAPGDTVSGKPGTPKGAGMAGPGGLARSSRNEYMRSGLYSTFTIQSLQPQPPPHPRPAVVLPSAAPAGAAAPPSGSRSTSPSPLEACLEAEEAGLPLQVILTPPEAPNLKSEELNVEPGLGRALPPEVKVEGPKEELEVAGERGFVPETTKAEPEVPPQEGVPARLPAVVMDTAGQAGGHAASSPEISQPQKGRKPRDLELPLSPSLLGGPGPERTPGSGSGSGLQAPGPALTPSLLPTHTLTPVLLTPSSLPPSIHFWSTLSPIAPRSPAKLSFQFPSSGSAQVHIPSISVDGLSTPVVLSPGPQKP
Outline: as §1

[3] = target: T3, GABPA (Homo sapiens, UniProt Q06546 1-454)
T3 sequence: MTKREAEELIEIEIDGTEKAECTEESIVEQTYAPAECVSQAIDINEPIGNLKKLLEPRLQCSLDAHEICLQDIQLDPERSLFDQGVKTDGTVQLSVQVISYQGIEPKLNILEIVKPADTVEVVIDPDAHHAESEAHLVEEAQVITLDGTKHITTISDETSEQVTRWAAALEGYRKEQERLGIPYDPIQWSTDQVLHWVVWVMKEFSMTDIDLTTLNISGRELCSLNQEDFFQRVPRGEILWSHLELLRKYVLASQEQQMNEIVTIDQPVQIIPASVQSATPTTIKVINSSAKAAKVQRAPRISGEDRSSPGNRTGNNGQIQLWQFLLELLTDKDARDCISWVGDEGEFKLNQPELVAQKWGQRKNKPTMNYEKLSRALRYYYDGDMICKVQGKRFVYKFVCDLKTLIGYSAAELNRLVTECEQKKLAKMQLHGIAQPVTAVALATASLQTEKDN
Outline: as §1

[4] = target: T4, ERG (Homo sapiens, UniProt P11308 1-479)
T4 sequence: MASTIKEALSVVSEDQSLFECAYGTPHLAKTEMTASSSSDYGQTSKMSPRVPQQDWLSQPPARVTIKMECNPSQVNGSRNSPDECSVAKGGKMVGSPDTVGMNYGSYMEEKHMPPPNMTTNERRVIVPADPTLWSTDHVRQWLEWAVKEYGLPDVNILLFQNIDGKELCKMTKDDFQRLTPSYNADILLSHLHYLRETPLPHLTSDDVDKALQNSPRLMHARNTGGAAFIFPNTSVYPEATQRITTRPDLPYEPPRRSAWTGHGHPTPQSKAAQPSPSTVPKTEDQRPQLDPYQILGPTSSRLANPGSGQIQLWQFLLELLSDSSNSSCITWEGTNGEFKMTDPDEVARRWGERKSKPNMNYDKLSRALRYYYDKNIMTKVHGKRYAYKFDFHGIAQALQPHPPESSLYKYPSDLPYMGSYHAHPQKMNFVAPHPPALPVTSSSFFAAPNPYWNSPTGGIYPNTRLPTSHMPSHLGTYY
Outline: as §1

[5] = target: ELF1 (Homo sapiens, UniProt P32519 1-619)
Outline: as §1

[6] = target: T5, EHF (Homo sapiens, UniProt Q9NZC4 1-300)
T5 sequence: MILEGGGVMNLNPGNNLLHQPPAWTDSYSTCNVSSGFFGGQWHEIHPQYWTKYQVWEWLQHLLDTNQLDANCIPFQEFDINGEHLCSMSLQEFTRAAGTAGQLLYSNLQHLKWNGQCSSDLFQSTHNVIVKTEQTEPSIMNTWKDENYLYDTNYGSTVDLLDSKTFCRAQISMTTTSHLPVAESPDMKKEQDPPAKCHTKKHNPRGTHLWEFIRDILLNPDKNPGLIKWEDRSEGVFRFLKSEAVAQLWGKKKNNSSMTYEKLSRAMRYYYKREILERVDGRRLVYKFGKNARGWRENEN
Outline: as §1

[7] = target: SPI1 (Homo sapiens, UniProt P17947 1-270)
Outline: as §1

[8] = target: SPIB (Homo sapiens, UniProt Q01892 1-262)
Outline: as §1

[9] = target: T6, ELK3 (Homo sapiens, UniProt P41970 1-407)
T6 sequence: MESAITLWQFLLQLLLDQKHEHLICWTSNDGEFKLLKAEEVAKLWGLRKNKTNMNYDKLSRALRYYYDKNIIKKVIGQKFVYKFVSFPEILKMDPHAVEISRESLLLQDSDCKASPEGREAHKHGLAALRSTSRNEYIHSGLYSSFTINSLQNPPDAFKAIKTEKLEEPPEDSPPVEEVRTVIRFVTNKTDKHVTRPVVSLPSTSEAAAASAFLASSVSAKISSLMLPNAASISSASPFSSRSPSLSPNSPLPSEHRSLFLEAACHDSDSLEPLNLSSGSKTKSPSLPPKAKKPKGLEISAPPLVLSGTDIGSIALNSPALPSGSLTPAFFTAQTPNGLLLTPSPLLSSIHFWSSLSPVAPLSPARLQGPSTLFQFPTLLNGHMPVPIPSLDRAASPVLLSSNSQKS
Outline: as §1

[10] = target: T7, FEV (Homo sapiens, UniProt Q99581 1-238)
T7 sequence: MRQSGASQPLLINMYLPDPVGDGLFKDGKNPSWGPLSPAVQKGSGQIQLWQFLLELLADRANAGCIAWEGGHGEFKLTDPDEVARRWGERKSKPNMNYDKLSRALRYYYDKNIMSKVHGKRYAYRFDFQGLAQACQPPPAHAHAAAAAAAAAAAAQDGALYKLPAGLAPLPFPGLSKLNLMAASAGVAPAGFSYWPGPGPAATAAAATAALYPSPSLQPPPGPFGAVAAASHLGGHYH
Outline: as §1

[11] = target: ETV5 (Homo sapiens, UniProt P41161 1-510)
Outline: as §1

[12] = target: T8, SPIC (Homo sapiens, UniProt Q8N5J4 1-248)
T8 sequence: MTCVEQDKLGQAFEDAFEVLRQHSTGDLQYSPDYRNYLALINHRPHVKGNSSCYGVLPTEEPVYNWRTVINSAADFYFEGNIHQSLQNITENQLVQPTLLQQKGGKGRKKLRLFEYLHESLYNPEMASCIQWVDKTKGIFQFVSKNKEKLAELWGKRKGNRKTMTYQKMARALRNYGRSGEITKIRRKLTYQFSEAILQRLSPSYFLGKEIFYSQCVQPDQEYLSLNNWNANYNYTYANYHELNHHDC
Outline: as §1

[13] = target: ELF4 (Homo sapiens, UniProt Q99607 1-663)
Outline: as §1

[14] = target: T9, ELK4 (Homo sapiens, UniProt P28324-2 1-405)
T9 sequence: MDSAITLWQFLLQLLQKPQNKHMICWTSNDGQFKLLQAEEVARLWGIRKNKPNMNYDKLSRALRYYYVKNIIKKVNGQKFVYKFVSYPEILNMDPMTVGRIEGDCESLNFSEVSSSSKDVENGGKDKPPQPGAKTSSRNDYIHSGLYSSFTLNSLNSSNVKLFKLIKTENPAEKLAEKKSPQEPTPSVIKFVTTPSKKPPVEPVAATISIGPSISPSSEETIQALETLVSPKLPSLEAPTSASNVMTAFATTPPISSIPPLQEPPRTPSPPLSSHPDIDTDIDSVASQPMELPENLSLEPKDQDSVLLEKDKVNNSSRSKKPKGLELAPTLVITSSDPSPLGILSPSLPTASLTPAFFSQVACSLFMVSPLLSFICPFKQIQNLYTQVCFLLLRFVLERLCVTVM
Outline: as §1

[15] = target: T10, ETV2 (Homo sapiens, UniProt O00321 1-342)
T10 sequence: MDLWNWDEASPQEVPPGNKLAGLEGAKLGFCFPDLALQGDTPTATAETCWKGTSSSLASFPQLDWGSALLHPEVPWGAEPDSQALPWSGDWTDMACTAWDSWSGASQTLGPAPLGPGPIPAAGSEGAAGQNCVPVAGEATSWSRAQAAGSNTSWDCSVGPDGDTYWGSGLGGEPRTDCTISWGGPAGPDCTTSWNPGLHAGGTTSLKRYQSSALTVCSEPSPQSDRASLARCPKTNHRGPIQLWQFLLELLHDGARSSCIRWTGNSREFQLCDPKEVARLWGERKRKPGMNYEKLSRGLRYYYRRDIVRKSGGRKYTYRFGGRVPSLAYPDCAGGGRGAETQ
Outline: as §1

[16] = target: T11, ELF3 (Homo sapiens, UniProt P78545 1-371)
T11 sequence: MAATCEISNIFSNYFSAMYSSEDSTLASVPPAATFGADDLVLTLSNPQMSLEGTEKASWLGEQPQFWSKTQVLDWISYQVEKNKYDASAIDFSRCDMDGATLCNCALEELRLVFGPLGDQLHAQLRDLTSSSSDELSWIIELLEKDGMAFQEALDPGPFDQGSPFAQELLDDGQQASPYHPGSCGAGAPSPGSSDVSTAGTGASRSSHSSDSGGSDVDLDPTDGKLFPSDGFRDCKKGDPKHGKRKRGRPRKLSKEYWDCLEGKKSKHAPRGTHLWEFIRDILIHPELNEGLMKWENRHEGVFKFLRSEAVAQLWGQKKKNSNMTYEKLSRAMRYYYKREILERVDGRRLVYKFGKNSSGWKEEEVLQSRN
Outline: as §1

[17] = target: ETV1 (Homo sapiens, UniProt P50549 1-477)
Outline: as §1

Chain of ETV5 (P41161 whole entry): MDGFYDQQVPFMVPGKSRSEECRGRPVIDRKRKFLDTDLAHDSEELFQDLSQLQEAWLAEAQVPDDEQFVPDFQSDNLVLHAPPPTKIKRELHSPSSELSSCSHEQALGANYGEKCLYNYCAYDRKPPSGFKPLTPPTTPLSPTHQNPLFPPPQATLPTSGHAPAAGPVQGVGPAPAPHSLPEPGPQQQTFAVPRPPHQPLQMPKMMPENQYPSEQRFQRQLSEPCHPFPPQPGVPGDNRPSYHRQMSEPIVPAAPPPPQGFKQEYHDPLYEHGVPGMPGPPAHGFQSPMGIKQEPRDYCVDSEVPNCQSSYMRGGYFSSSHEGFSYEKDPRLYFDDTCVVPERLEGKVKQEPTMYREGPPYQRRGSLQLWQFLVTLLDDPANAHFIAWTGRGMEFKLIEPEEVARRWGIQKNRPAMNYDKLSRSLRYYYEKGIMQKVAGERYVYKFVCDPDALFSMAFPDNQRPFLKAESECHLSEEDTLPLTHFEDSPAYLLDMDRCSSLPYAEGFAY
Chain of ELF1 (P32519 whole entry): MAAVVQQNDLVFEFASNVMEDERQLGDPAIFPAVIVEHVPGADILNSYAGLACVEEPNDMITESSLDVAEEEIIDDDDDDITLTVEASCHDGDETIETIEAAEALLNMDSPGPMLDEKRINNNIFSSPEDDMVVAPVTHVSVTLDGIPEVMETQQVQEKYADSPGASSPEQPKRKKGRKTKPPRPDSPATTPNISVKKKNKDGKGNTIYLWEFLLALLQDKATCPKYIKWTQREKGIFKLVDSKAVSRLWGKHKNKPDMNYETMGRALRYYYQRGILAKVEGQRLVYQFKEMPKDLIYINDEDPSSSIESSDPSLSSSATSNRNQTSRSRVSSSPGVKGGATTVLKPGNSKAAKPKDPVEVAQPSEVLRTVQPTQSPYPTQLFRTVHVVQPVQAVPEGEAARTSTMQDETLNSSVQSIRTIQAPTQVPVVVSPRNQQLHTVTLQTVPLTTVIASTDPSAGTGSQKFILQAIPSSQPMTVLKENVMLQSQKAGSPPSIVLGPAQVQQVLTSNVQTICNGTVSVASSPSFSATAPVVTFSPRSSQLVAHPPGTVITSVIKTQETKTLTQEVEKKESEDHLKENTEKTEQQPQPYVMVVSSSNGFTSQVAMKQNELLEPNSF
Chain of ELF4 (Q99607 whole entry): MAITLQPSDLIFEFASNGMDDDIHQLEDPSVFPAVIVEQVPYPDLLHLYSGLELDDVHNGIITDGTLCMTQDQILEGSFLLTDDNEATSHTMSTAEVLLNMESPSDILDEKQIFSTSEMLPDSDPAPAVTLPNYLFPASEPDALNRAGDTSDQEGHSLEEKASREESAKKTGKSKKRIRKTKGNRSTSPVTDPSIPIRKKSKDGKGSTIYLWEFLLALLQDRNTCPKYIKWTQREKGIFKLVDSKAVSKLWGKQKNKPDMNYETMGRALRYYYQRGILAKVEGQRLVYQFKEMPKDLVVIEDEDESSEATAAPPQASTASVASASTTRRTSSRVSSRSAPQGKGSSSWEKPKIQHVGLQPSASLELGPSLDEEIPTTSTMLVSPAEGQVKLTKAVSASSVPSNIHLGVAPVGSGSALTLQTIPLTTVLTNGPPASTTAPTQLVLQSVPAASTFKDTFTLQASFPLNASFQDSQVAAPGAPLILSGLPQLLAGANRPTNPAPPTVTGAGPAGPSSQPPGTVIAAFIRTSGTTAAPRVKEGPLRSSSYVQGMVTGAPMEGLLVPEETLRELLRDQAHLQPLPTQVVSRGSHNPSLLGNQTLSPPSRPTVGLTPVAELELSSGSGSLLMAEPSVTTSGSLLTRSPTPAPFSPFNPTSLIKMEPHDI
Chain of SPIB (Q01892 whole entry): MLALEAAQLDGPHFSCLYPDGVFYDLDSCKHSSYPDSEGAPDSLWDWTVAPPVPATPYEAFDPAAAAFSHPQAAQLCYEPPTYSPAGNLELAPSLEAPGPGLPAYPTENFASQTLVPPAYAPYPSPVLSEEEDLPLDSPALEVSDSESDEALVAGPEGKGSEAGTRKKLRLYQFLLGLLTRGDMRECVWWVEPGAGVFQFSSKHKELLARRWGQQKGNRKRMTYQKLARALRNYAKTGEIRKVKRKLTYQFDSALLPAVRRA
Chain of ETV1 (P50549 whole entry): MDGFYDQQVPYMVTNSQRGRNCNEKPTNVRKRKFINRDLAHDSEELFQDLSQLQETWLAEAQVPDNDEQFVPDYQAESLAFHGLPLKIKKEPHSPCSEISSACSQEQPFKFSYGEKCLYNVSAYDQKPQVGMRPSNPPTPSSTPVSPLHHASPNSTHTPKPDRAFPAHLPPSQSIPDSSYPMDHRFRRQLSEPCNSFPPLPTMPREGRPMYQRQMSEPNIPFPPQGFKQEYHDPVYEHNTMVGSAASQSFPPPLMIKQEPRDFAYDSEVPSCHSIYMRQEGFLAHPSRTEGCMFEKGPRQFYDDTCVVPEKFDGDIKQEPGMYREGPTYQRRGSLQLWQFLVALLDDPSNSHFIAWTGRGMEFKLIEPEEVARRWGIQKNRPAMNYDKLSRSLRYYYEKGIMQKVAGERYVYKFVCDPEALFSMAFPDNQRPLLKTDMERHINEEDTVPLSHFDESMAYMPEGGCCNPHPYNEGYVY

GCTGTT was tested, and the binding signal [1] was 1.04 fold enrichment (6-mer frequency, TF over GST control), the binding signal [2] was 1.07 fold enrichment (6-mer frequency, TF over GST control) and the binding signal [3] was 1.12 fold enrichment (6-mer frequency, TF over GST control). The binding signal [4] was 1.11 fold enrichment (6-mer frequency, TF over GST control), the binding signal [5] was 1.1 fold enrichment (6-mer frequency, TF over GST control) and the binding signal [6] was 1.07 fold enrichment (6-mer frequency, TF over GST control). The binding signal [7] was 1.06 fold enrichment (6-mer frequency, TF over GST control), the binding signal [8] was 1.03 fold enrichment (6-mer frequency, TF over GST control) and the binding signal [9] was 1.04 fold enrichment (6-mer frequency, TF over GST control). For the same sequence, the binding signal [10] was 1.16 fold enrichment (6-mer frequency, TF over GST control), the binding signal [11] was 1.07 fold enrichment (6-mer frequency, TF over GST control) and the binding signal [12] was 1.25 fold enrichment (6-mer frequency, TF over GST control). For the same sequence, the binding signal [13] was 1.18 fold enrichment (6-mer frequency, TF over GST control), the binding signal [14] was 1.24 fold enrichment (6-mer frequency, TF over GST control) and the binding signal [15] was 1.1 fold enrichment (6-mer frequency, TF over GST control). The binding signal [16] was 1.17 fold enrichment (6-mer frequency, TF over GST control) and the binding signal [17] was 1.21 fold enrichment (6-mer frequency, TF over GST control).
